# According to PubChem BioAssay (NCI):
# The panel holds about 83,000 compounds, 20% with a hit somewhere; the sample as a whole holds those more often.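 Note: values are percent growth. 100 is the growth of untreated cells, values between 100 and 0 indicate rising inhibition; between -100 and 0 indicates cell death.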 Unmarked numbers belong to inactive results. Active and inactive are the calls of the source. The calls were made as follows: active = growth percent below 10; inactive = the rest.
# System: DU-145 prostate
# Assay: NCI-60 one-dose screen, 48 h (100 = growth as untreated, 0 = no growth, -100 = all killed)
# Conditions: 10 µM unless noted
row,Structure (SMILES),growth
1,COc1ccc(C(=O)NC(=O)Nc2ccc3c(c2)NC(=O)/C3=C\c2[nH]c(C)c(CCC(=O)O)c2C)c(F)c1,42.7%
2,Cn1c(I)c(C#C[Si](C)(C)C)c(=O)[nH]c1=O,64.3%
3,COC(=O)c1oc2c(C(C)=O)c(OCCCN(C)C)ccc2c1C,150%
4,CC(C)NCC(O)COc1ccc(CC(N)=O)cc1 (stereo not drawn),109%
5,O=C(NCCNc1nccc(-c2c(-c3cccc(O)c3)nc3sccn23)n1)Nc1cccc(C(F)(F)F)c1,89%
6,CNCCCOc1c(Br)cc(CCNC(=O)/C(Cc2ccc(OC)c(Br)c2)=N/O)cc1Br,61.2%
7,COc1cccc(-c2nc3sccn3c2-c2ccnc(NCCNC(=O)c3ccccc3)n2)c1,100%
8,O=C(N/N=C1\SCC(=O)N1c1ccccc1)c1cc(-c2cc3ccccc3o2)nn1-c1ccccc1,109%
9,Cc1ccc2c(c1)Nc1ccc(C)cc1C2(C)C,107%
10,COc1cc(NC(C)CCCN2C(=O)c3ccccc3C2=O)c2nccc(C)c2c1OC (stereo not drawn),124%
11,NCC(=O)NS(=O)(=O)OC[C@H]1O[C@@H](n2cnc3c(N)ncnc32)[C@H](O)[C@@H]1O,-31.7% (active)
12,CCN(CC)CC(=O)Nc1c(C)cccc1C,121%
13,Nc1ncnc2c1c(-c1ccc(Oc3ccccc3)cc1)nn2C[C@@H]1SSC[C@H]1O,33.4%
14,COc1cc(/C=C\c2cc(/C=C\c3ccc(O)c(OC)c3)n(C(=O)CNc3ccccc3OC)n2)ccc1O,95.3%
15,O=C1OC(N(Cc2ccc(Cl)cc2)c2ccccc2)c2ccccc21 (stereo not drawn),109%
16,CN(C)CC/C=C1\c2ccccc2Sc2ccc(Cl)cc21,90.9%
17,O=C(Nc1cccc(-n2ccc3c(NC(=O)c4ccccc4)nccc32)c1)Nc1cc(C(F)(F)F)cc(C(F)(F)F)c1,1.14% (active)
18,CCCCC(=O)Nc1nc2ccc(SCCC)cc2s1,67.4%
19,CCN(CC)c1ccc(C2CC(c3cc(OC)c(OC)c(OC)c3)=NN2)cc1 (stereo not drawn),-36.1% (active)
20,c1ccc2nc(Cn3cc[n+](Cc4ccc5ccccc5n4)c3)ccc2c1,88.7%

row,Structure (SMILES),growth
1,Clc1ccc(OCc2nc(-c3ccccc3)n[nH]2)c(Cl)c1,109%
2,CC(C)CNCC(=O)Nc1ccc(Cc2ccc(NC(=O)CNCC(C)C)cc2)cc1,58.3%
3,O=C(O)c1ccc(-n2cc(/C=N/Nc3ccc(F)cc3)c(-c3cccc(C(F)(F)F)c3)n2)cc1,81.6%
4,CCCCCCCCCCCCCCCCCCNCc1ccc(Cl)cc1,-91.3% (active)
5,COc1ccc(CCNC=O)cc1OC,102%
6,O=C(COc1ccc(Cl)cc1Cl)N1N=C(c2ccc(Cl)cc2Cl)CC1(O)c1cc(F)c(Cl)cc1Cl (stereo not drawn),123%
7,Cc1nccc2c3ccc(OCc4cn(Cc5ccc(Br)cc5)nn4)cc3n(CCCc3ccccc3)c12,91.9%
8,COc1ccc(-c2c(C#N)cnc(N)c2-c2nc3cc(C)c(C)cc3[nH]2)cc1,37.4%
9,O=c1c2ccccc2[nH]n1Cc1ccc2c(c1)OCO2,112%
10,COc1cc(Nc2ncccc2C(=O)Nc2nc3ccc(F)cc3s2)cc(OC)c1OC,90.4%
11,Cc1ccc(Cn2cc(COc3ccc4c5ccnc(C)c5n(CCCc5ccccc5)c4c3)nn2)cc1,103%
12,O=C(Nc1ccc(-n2ccc3c(NC(=O)c4ccccc4)ncnc32)cc1)Nc1ccc(Cl)c(C(F)(F)F)c1,-22.7% (active)
13,CCCCOc1c(N)cc(Cl)cc1C(=O)OCCN(CC)CC,116%
14,CC(Cl)(CCl)CS(=O)(=O)c1ccc(Cl)cc1 (stereo not drawn),108%
15,CCc1c(C)c2cc3c(c(C)c2oc1=O)OCC(=O)N3,72.5%
16,Cc1ccc(NC(=O)CN2CCOCC2)cc1Cl,102%
17,CC1(C)CC(=O)C2=C(C1)OC1=C(C(=O)CC(C)(C)C1)C2c1ccc(OCc2cn(-c3ccc(F)cc3F)nn2)cc1,92.2%
18,COc1cccc(-c2nc3sccn3c2-c2ccnc(NCCNC(=O)Nc3cccc(C(F)(F)F)c3)n2)c1,79.8%
19,CN(C)c1ccc(/C=N/N=C(N)N)cc1,92.6%

# System: K-562 leukemia
# Assay: as above
# Conditions: 10 µM unless noted
row,Structure (SMILES),growth
1,COc1ccc(C(=O)NC(=O)Nc2ccc3c(c2)NC(=O)/C3=C\c2[nH]c(C)c(CCC(=O)O)c2C)c(F)c1,23.9%
2,Cn1c(I)c(C#C[Si](C)(C)C)c(=O)[nH]c1=O,-71.3% (active)
3,COC(=O)c1oc2c(C(C)=O)c(OCCCN(C)C)ccc2c1C,73.3%
4,CC(C)NCC(O)COc1ccc(CC(N)=O)cc1 (stereo not drawn),96.6%
5,O=C(NCCNc1nccc(-c2c(-c3cccc(O)c3)nc3sccn23)n1)Nc1cccc(C(F)(F)F)c1,70.6%
6,CNCCCOc1c(Br)cc(CCNC(=O)/C(Cc2ccc(OC)c(Br)c2)=N/O)cc1Br,-21.6% (active)
7,COc1cccc(-c2nc3sccn3c2-c2ccnc(NCCNC(=O)c3ccccc3)n2)c1,67.5%
8,O=C(N/N=C1\SCC(=O)N1c1ccccc1)c1cc(-c2cc3ccccc3o2)nn1-c1ccccc1,90.6%
9,Cc1ccc2c(c1)Nc1ccc(C)cc1C2(C)C,97.4%
10,COc1cc(NC(C)CCCN2C(=O)c3ccccc3C2=O)c2nccc(C)c2c1OC (stereo not drawn),60.9%
11,NCC(=O)NS(=O)(=O)OC[C@H]1O[C@@H](n2cnc3c(N)ncnc32)[C@H](O)[C@@H]1O,7.38% (active)
12,CCN(CC)CC(=O)Nc1c(C)cccc1C,99.8%
13,Nc1ncnc2c1c(-c1ccc(Oc3ccccc3)cc1)nn2C[C@@H]1SSC[C@H]1O,7.7% (active)
14,COc1cc(/C=C\c2cc(/C=C\c3ccc(O)c(OC)c3)n(C(=O)CNc3ccccc3OC)n2)ccc1O,19.4%
15,O=C1OC(N(Cc2ccc(Cl)cc2)c2ccccc2)c2ccccc21 (stereo not drawn),87%
16,CN(C)CC/C=C1\c2ccccc2Sc2ccc(Cl)cc21,16.4%
17,O=C(Nc1cccc(-n2ccc3c(NC(=O)c4ccccc4)nccc32)c1)Nc1cc(C(F)(F)F)cc(C(F)(F)F)c1,4.23% (active)
18,CCCCC(=O)Nc1nc2ccc(SCCC)cc2s1,16.5%
19,CCN(CC)c1ccc(C2CC(c3cc(OC)c(OC)c(OC)c3)=NN2)cc1 (stereo not drawn),5.52% (active)
20,c1ccc2nc(Cn3cc[n+](Cc4ccc5ccccc5n4)c3)ccc2c1,41.1%

row,Structure (SMILES),growth
1,Clc1ccc(OCc2nc(-c3ccccc3)n[nH]2)c(Cl)c1,111%
2,CC(C)CNCC(=O)Nc1ccc(Cc2ccc(NC(=O)CNCC(C)C)cc2)cc1,-27.7% (active)
3,O=C(O)c1ccc(-n2cc(/C=N/Nc3ccc(F)cc3)c(-c3cccc(C(F)(F)F)c3)n2)cc1,11.1%
4,CCCCCCCCCCCCCCCCCCNCc1ccc(Cl)cc1,-65.7% (active)
5,COc1ccc(CCNC=O)cc1OC,115%
6,O=C(COc1ccc(Cl)cc1Cl)N1N=C(c2ccc(Cl)cc2Cl)CC1(O)c1cc(F)c(Cl)cc1Cl (stereo not drawn),64.4%
7,Cc1nccc2c3ccc(OCc4cn(Cc5ccc(Br)cc5)nn4)cc3n(CCCc3ccccc3)c12,75.5%
8,COc1ccc(-c2c(C#N)cnc(N)c2-c2nc3cc(C)c(C)cc3[nH]2)cc1,51.6%
9,O=c1c2ccccc2[nH]n1Cc1ccc2c(c1)OCO2,95.9%
10,COc1cc(Nc2ncccc2C(=O)Nc2nc3ccc(F)cc3s2)cc(OC)c1OC,97%
11,Cc1ccc(Cn2cc(COc3ccc4c5ccnc(C)c5n(CCCc5ccccc5)c4c3)nn2)cc1,62.3%
12,O=C(Nc1ccc(-n2ccc3c(NC(=O)c4ccccc4)ncnc32)cc1)Nc1ccc(Cl)c(C(F)(F)F)c1,0.237% (active)
13,CCCCOc1c(N)cc(Cl)cc1C(=O)OCCN(CC)CC,83.9%
14,CC(Cl)(CCl)CS(=O)(=O)c1ccc(Cl)cc1 (stereo not drawn),105%
15,CCc1c(C)c2cc3c(c(C)c2oc1=O)OCC(=O)N3,82.5%
16,Cc1ccc(NC(=O)CN2CCOCC2)cc1Cl,94.7%
17,CC1(C)CC(=O)C2=C(C1)OC1=C(C(=O)CC(C)(C)C1)C2c1ccc(OCc2cn(-c3ccc(F)cc3F)nn2)cc1,73.8%
18,COc1cccc(-c2nc3sccn3c2-c2ccnc(NCCNC(=O)Nc3cccc(C(F)(F)F)c3)n2)c1,39.9%
19,CN(C)c1ccc(/C=N/N=C(N)N)cc1,40%
